Laboratory results from PubChem BioAssay (NCATS).
Inconclusive results are not listed. Active and inactive are the calls of the source. Calls follow the shape of the dose curve; as a rule, active = well fitted curve in the direction sought with a large enough effect; inconclusive = small, poorly fitted or top-dose-only effect, or another doubt; inactive = no such curve, though single readings can be large; an effect the other way counts as inactive or inconclusive.

Assays:
CRL-7250 = normal cell line; assay: Cytotoxic Profiling of Annotated Libraries Using Quantitative High-Throughput Screening (AID 1296008); conditions: Five cell lines viability, CellTiter-Glo ATP luminescence, 48-72 h; max response: hits give low values; also: nearly all actives have a fitted effect of over 60% in size; also: potency is read from the fitted curve at half-maximal effect; as to max response: % is scaled to controls: 0 for no effect and ±100 for the full control effect
Outline: (§1)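 Cells exposed to compounds for 48 or 72 hr at 37 degrees Celsius. Viability read as ATP-coupled luminescence with CellTiter-Glo after 10 min at room temperature.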

HEK293 = assay: as above; conditions: Five cell lines viability, CellTiter-Glo ATP luminescence, 48-72 h; max response: hits give low values
Outline: as §1

HaCat [1] = assay: as above; conditions: Five cell lines viability, CellTiter-Glo ATP luminescence, 48-72 h; max response: hits give low values
Outline: as §1

KB-3-1 = assay: as above; conditions: Five cell lines viability, CellTiter-Glo ATP luminescence, 48-72 h; max response: hits give low values
Outline: as §1

NIH3T3 = assay: as above; conditions: Five cell lines viability, CellTiter-Glo ATP luminescence, 48-72 h; max response: hits give low values
Outline: as §1

HACAT [2] = assay: qHTS assay to identify novel small-molecules to repurpose for Merkel cell carcinoma treatment (AID 1296009); conditions: MCC and control cell lines, CellTiter-Glo viability, 72 h; at 44.8 µM (top of the series) unless noted; also: nearly all actives have a fitted effect of over 60% in size
Outline: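 CellTiter-Glo luminescence after 72 hr compound exposure at 37 degree celsius gave cell viability. Libraries NPC and MIPE were run as 8- and 11-point dose responses; RLUs normalized to DMSO (negative) and no-cell (cytotoxicity) controls.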

C33A = assay: Primary qHTS to identify gynecologic anti-cancer compounds using libraries of approved drugs and bioactive compounds (AID 1345084); conditions: Gynecologic cancer cell panel viability, ATPlite luminescence, 48 h; series mostly up to 57.5 µM; also: % is scaled to controls: 0 for no effect and ±100 for the full control effect; nearly all actives have a fitted effect of over 55% in size
Outline: (§2)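 Cell viability after 48 h drug treatment, ATPlite luminescence readout; five doses.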

CAOV3 = assay: as above; conditions: Gynecologic cancer cell panel viability, ATPlite luminescence, 48 h; series mostly up to 57.5 µM
Outline: as §2

CASKI = assay: as above; conditions: Gynecologic cancer cell panel viability, ATPlite luminescence, 48 h; series mostly up to 57.5 µM
Outline: as §2

Es-2 = assay: as above; conditions: Gynecologic cancer cell panel viability, ATPlite luminescence, 48 h; series mostly up to 57.5 µM
Outline: as §2

HeLa = assay: as above; conditions: Gynecologic cancer cell panel viability, ATPlite luminescence, 48 h; series mostly up to 57.5 µM
Outline: as §2

Hek293T = assay: as above; conditions: Gynecologic cancer cell panel viability, ATPlite luminescence, 48 h, control line for the selectivity index; series mostly up to 57.5 µM
Outline: as §2

JEG-3 = assay: as above; conditions: Gynecologic cancer cell panel viability, ATPlite luminescence, 48 h; series mostly up to 57.5 µM
Outline: as §2

Cc1nc2ccccc2c(-c2ccc3c4c(ccnc24)CCO3)c1[C@H](OC(C)(C)C)C(=O)O
inactive: max response (CRL-7250) -8% | max response (HEK293) 4.74% | outcome (HaCat [1]) | max response (KB-3-1) -6.3% | max response (NIH3T3) -2.71% | outcome (HACAT [2]) | Potency (C33A) | Potency (CAOV3) | outcome (CASKI) | Potency (Es-2) | Potency (HeLa) | Potency (Hek293T) | Potency (JEG-3)

O=C(Nc1ccn(Cc2c(F)cccc2C(F)(F)F)n1)c1c(F)cccc1F
inactive: max response (CRL-7250) -12.9% | max response (HEK293) 1.72% | outcome (HaCat [1]) | outcome (KB-3-1) | max response (NIH3T3) 2.19% | outcome (HACAT [2]) inactive [at 9.27 µM] | activity change, negative = cytotoxicity (C33A) 3.35% [at 11.6 µM] | activity change, negative = cytotoxicity (CAOV3) 17% [at 11.6 µM] | activity change, negative = cytotoxicity (CASKI) 7.64% [at 11.6 µM] | activity change, negative = cytotoxicity (Es-2) 0.101% [at 11.6 µM] | activity change, negative = cytotoxicity (HeLa) 13% [at 11.6 µM] | activity change, negative = cytotoxicity (Hek293T) -2.96% [at 11.6 µM] | activity change, negative = cytotoxicity (JEG-3) 9.68% [at 11.6 µM]

C/C(=C\CC[C@H](CO)[C@@H]1CC[C@]2(C)C3=C(CC[C@@]12C)[C@@]1(C)CCC(=O)C(C)(C)C1CC3)C(=O)O (stereo partly specified)
inactive: max response (CRL-7250) -4.82% | max response (HEK293) -7.09% | outcome (HaCat [1]) | max response (KB-3-1) 6.51% | max response (NIH3T3) -2.55% | outcome (HACAT [2]) inactive [at 17.4 µM] | Potency (C33A) | Potency (CAOV3) | outcome (CASKI) | Potency (Es-2) | Potency (HeLa) | Potency (Hek293T) | Potency (JEG-3)

CC12CC34CC(O)C5C(CO)(CO)CC(=O)CC5(C)C3CC1C2C4 (stereo unspecified)
inactive: max response (CRL-7250) -4.91% | max response (HEK293) -0.711% | outcome (HaCat [1]) | max response (KB-3-1) 0.93% | max response (NIH3T3) 2.14% | outcome (HACAT [2]) | Potency (C33A) | Potency (CAOV3) | outcome (CASKI) | Potency (Es-2) | Potency (HeLa) | Potency (Hek293T) | Potency (JEG-3)

C[C@H]1CC[C@@]2(OC1)O[C@H]1CC3C4CC[C@H]5C[C@@H](O)CC[C@]5(C)C4CC(=O)[C@]3(C)[C@H]1[C@@H]2C (stereo partly specified)
inactive: max response (CRL-7250) 2.1% | max response (HEK293) -2.47% | outcome (HaCat [1]) | outcome (KB-3-1) | max response (NIH3T3) 3.42% | outcome (HACAT [2]) inactive [at 17.4 µM] | Potency (C33A) | Potency (CAOV3) | outcome (CASKI) | Potency (Es-2) | Potency (HeLa) | Potency (Hek293T) | Potency (JEG-3)

C[C@@H]1O[C@@H](O[C@H]2[C@@H]3C=CO[C@@H](O[C@@H]4O[C@H](CO)[C@@H](O)[C@H](O)[C@H]4O)[C@@H]3[C@@]3(CO)O[C@@H]23)[C@H](O)[C@H](OC(=O)/C=C/c2ccc(O)cc2)[C@H]1OC(=O)/C=C/c1ccc(O)cc1
inactive: max response (CRL-7250) 4.25% | max response (HEK293) -0.28% | outcome (HaCat [1]) | max response (KB-3-1) 2.65% | max response (NIH3T3) -10.1% | outcome (HACAT [2]) inactive [at 17.4 µM] | Potency (C33A) | Potency (CAOV3) | outcome (CASKI) | Potency (Es-2) | Potency (HeLa) | Potency (Hek293T) | Potency (JEG-3)

C[C@@H]1O[C@@H](O[C@H]2[C@H](O[C@H]3[C@H](O[C@H]4CC[C@@]5(C)C(CC[C@]6(C)C5CC=C5[C@@H]7CC(C)(C)CC(=O)[C@]7(C)CC[C@]56C)[C@@]4(C)CO)O[C@H](C(=O)O)[C@@H](O)[C@@H]3O)O[C@H](CO)[C@H](O)[C@@H]2O)[C@H](O)[C@H](O)[C@H]1O (stereo partly specified)
inactive: max response (CRL-7250) -2.01% | max response (HEK293) -1.03% | outcome (HaCat [1]) | outcome (KB-3-1) | max response (NIH3T3) 0.221% | outcome (HACAT [2]) inactive [at 9.27 µM] | activity change, negative = cytotoxicity (C33A) 0.189% [at 11.6 µM] | activity change, negative = cytotoxicity (CAOV3) 7.98% [at 11.6 µM] | activity change, negative = cytotoxicity (CASKI) 5.16% [at 11.6 µM] | activity change, negative = cytotoxicity (Es-2) -0.773% [at 11.6 µM] | activity change, negative = cytotoxicity (HeLa) 5.13% [at 11.6 µM] | activity change, negative = cytotoxicity (Hek293T) -1.22% [at 11.6 µM] | activity change, negative = cytotoxicity (JEG-3) 4.8% [at 11.6 µM]

C/C=C/C=C/C=C/C(=O)OC1C=C2C(O)OC(=O)[C@]2(O)[C@@]2(C)CCCC(C)(C)[C@H]12 (stereo partly specified)
inactive: max response (CRL-7250) -0.551% | max response (HEK293) 4.05% | outcome (HaCat [1]) | max response (KB-3-1) 4.24% | max response (NIH3T3) 3.08% | outcome (HACAT [2]) inactive [at 17.4 µM] | Potency (C33A) | Potency (CAOV3) | outcome (CASKI) | Potency (Es-2) | Potency (HeLa) | Potency (Hek293T) | Potency (JEG-3)

Cc1ccc(-c2c(-c3nn(C)c4ncnc(N5CCC(N6CCCCC6)C5)c34)cnn2C)cc1 (stereo unspecified)
inactive: outcome (CRL-7250) | max response (HEK293) -1.32% | outcome (HaCat [1]) | outcome (KB-3-1) | max response (NIH3T3) 4.76% | outcome (HACAT [2]) | Potency (C33A) | Potency (CAOV3) | outcome (CASKI) | Potency (Es-2) | Potency (HeLa) | Potency (Hek293T) | Potency (JEG-3)

N=C(N)c1ccc2nc(-c3cc(CC(=O)NC(CC(=O)O)C(=O)O)cc(-c4cc(S(N)(=O)=O)ccc4O)c3O)[nH]c2c1 (stereo unspecified)
inactive: max response (CRL-7250) -1.88% | max response (HEK293) 1.8% | outcome (HaCat [1]) | outcome (KB-3-1) | max response (NIH3T3) -8.69% | outcome (HACAT [2]) | Potency (C33A) | Potency (CAOV3) | outcome (CASKI) | Potency (Es-2) | Potency (HeLa) | Potency (Hek293T) | Potency (JEG-3)

CCCSc1nc(NC2CC2c2ccc(F)c(F)c2)c2nnn(C3CC(OCCO)C(O)C3O)c2n1 (stereo unspecified)
active: Potency (HEK293) 18.4 µM
inactive: outcome (CRL-7250) | outcome (HaCat [1]) | max response (KB-3-1) -19.7% | max response (NIH3T3) -3.04% | outcome (HACAT [2]) | Potency (C33A) | Potency (CAOV3) | outcome (CASKI) | Potency (Es-2) | Potency (HeLa) | Potency (Hek293T) | Potency (JEG-3)

CC1=CC(=O)CC(C)(C)C1CCC(C)O[C@@H]1O[C@H](CO)[C@@H](O)[C@H](O)[C@H]1O (stereo partly specified)
inactive: outcome (CRL-7250) | max response (HEK293) 3.44% | outcome (HaCat [1]) | max response (KB-3-1) 5.09% | max response (NIH3T3) 0.902% | outcome (HACAT [2]) | Potency (C33A) | Potency (CAOV3) | outcome (CASKI) | Potency (Es-2) | Potency (HeLa) | Potency (Hek293T) | Potency (JEG-3)
